Measurements taken from PubChem BioAssay (NCI).
Compounds without any hit were thinned out: in the full panel of roughly 79,000, 15% have a hit. Active and inactive are the calls of the source. Rule as the data show it: active = growth inhibition above about 70%; inactive = the rest.

What was measured:
[1] = NCI Yeast Anticancer Drug Screen. Data for the rad50 strain (AID 155);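 also: 0% = growth of vehicle-only cultures of the same strain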; details: S. cerevisiae rad50 strain growth inhibition; at 50.0 µM; hits give high values
Procedure, shortened: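 Genetically altered yeast (DNA repair pathway); compound treatment; growth inhibition vs vehicle ctrl.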

[2] = NCI Yeast Anticancer Drug Screen. Data for the mec2-1 strain (AID 157); details: S. cerevisiae mec2-1 strain, at 50.0 µM, hits give high values
Procedure, shortened: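 mec2-1 yeast strain, carrying an alteration in DNA damage repair or cell cycle control, was exposed to compounds; growth inhibition was measured relative to vehicle-treated controls.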

[3] = NCI Yeast Anticancer Drug Screen. Data for the sgs1 mgt1 strain (AID 161);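 also: 0% = growth of cultures given vehicle only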; details: S. cerevisiae sgs1 mgt1 strain, at 50.0 µM, hits give high values
Procedure, shortened: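 Growth of a repair-deficient yeast mutant was monitored after compound treatment and expressed as inhibition relative to vehicle-treated cultures.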

[4] = NCI Yeast Anticancer Drug Screen. Data for the cln2 rad14 strain (AID 165);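 also: 0% = growth equal to vehicle treated cultures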; details: S. cerevisiae cln2 rad14 strain, at 50.0 µM, hits give high values
Procedure, shortened: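 Yeast carrying cln2 and rad14 alterations (cell cycle control and DNA damage repair) were exposed to compounds. Growth inhibition was measured against vehicle-treated controls.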

[5] = NCI Yeast Anticancer Drug Screen. Data for the bub3 strain (AID 167); details: S. cerevisiae bub3 mutant strain, at 50.0 µM, hits give high values
Procedure, shortened: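 Yeast carrying a defined mutation is treated with each compound, and growth is compared with that of vehicle-exposed cells to give inhibition.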

[6] = NCI Yeast Anticancer Drug Screen. Data for the mlh1 rad18 strain (AID 175); details: S. cerevisiae mlh1 rad18 strain growth inhibition; at 50.0 µM; hits give high values
Procedure, shortened: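 Growth inhibition of the yeast strain was measured after compound exposure and expressed relative to vehicle-treated controls. The strain carries defined defects in DNA damage repair.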

Measured: growth inhibition

COc1cc2c(cc1OC)C[N+]1(C)CCc3cc(OC)c(OC)cc3C1C2 (stereo unspecified)
inactive: [1] -16% | [2] -30.9% | [3] -9.9% | [4] 9.1% | [5] -8% | [6] -5.55%

COC1OC(CI)C(OC(=O)c2ccccc2)C(OC(=O)c2ccccc2)C1OC(=O)c1ccccc1 (stereo unspecified)
inactive: [1] 10.8% | [2] 21.4% | [3] 10.2% | [4] 15.2% | [5] 36.1% | [6] 33.5%

Cn1cc(N=P(c2ccccc2)(c2ccccc2)c2ccccc2)c(=O)n(C)c1=O
inactive: [1] -5.8% | [2] 4.15% | [3] -11.1% | [4] 1.35% | [5] -2.15% | [6] 5.55%

CC1CCCC(=O)CC1 (stereo unspecified)
inactive: [1] 7.35% | [2] 9.85% | [3] -2.85% | [4] 16.3% | [5] -0.45% | [6] 6.5%

CCOC(OCC)N(C)C
inactive: [1] -14.9% | [2] -5.25% | [3] -3.05% | [4] -4.8% | [5] -5.5% | [6] -26.8%

Clc1nc2ccccc2s1
inactive: [1] -32.4% | [2] -5.2% | [3] -24.8% | [4] -38% | [5] -21.1% | [6] 3.2%

CC1=COC(=O)[C@@H]2[C@@H](C)CC[C@@H]12
inactive: [1] 1.1% | [2] -3.65% | [3] -9.6% | [4] 10.3% | [5] 6.05% | [6] -4.2%

Nc1cc(=O)n(C2CC(O)C(CO)O2)cn1 (stereo unspecified)
inactive: [1] 7.25% | [2] 2.05% | [3] 11.5% | [4] 1.95% | [5] -13.3% | [6] 5.6%

NC(=O)C1=Cc2cccn2-c2ccccc2S1
inactive: [1] 3.45% | [2] -2.1% | [3] -2.75% | [4] -16.6% | [5] 2.1% | [6] 0.8%

O=C(NC1CCCCC1)Oc1ccc(-c2ccccc2)cc1Cl
active: [1] 98.7% | [2] 99.3% | [3] 98.3% | [4] 98.2% | [5] 99% | [6] 99.1%

N#[N+]c1ccc(Nc2ccccc2)cc1
inactive: [1] -8.2% | [2] 9.55% | [3] -20.1% | [4] 12.3% | [5] -10.8% | [6] -4.25%

C#CC1(O)CCC2[C@@H]3CCc4cc(Oc5nc(F)nc(-c6c7ccccc7cn6C)n5)ccc4C3CC[C@@]21C (stereo partly specified)
inactive: [1] 37.5% | [2] 25.3% | [3] 1.4% | [4] 5.05% | [5] 32.6% | [6] 42.8%

COc1cccc2c1OC(=O)NC2O (stereo unspecified)
inactive: [1] -8.35% | [2] -4.3% | [3] -17.9% | [4] -13.5% | [5] -20.4% | [6] 4.3%

N#CC1CC=CCN1CCc1ccccc1 (stereo unspecified)
inactive: [1] -9.5% | [2] -5.75% | [3] -4.95% | [4] 42.5% | [5] 20.7% | [6] 7.5%

CCN(CC)C1=C(C)S(=O)(=O)C1c1ccc(C)cc1 (stereo unspecified)
inactive: [1] -9.1% | [2] -12.6% | [3] -8.85% | [4] 5.6% | [5] -13.4% | [6] -2.15%

CCc1ccc(N=Nc2c(F)c(F)c(NC(C)=O)c(F)c2F)cc1
inactive: [1] -3.95% | [2] 11.3% | [3] -10.5% | [4] 6.9% | [5] 7.9% | [6] -13.4%

O=C(O)CCC(=O)NC1c2ccccc2Oc2ccccc21
inactive: [1] -5.9% | [2] -1.75% | [3] 11.6% | [4] -10.2% | [5] 7.85% | [6] 5.95%

COC(=O)C(N)CSc1ccc([N+](=O)[O-])cc1[N+](=O)[O-] (stereo unspecified)
inactive: [1] 37.5% | [2] 39.5% | [3] 40.2% | [4] 25.1% | [5] 16.1% | [6] 48.9%

CC1C2CC(C(S(=O)(=O)O)C2=O)C1(C)C (stereo unspecified)
inactive: [1] 9.25% | [2] -7% | [3] -32.5% | [4] 6.45% | [5] -36.8% | [6] -29.3%

COc1ccc(Cc2cc3c(cc2OCC(=O)N2CCOCC2)OCO3)cc1
inactive: [1] -3.25% | [2] -9.5% | [3] -4.25% | [4] -37.7% | [5] 20.4% | [6] -3.3%

NC(=O)C(=O)C1CCC2=C(Sc3ccccc3N2)C1=O (stereo unspecified)
inactive: [1] 39.5% | [2] -5.4% | [3] -6.35% | [4] 30.1% | [5] 34% | [6] 4.5%
